Test results published in PubChem BioAssay AID1259418 (Broad Institute, 2018).
About 840 (25%) of roughly 3,400 compounds were called active. Inconclusive results (about 11%) are left out.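 The calls were made as follows: active = fitted half-maximal concentration of signal decrease at or below twice the sample's top tested concentration; inconclusive = flat curve between -70 and -30 percent, or poor fit; inactive = flat within 30 percent, signal rise, or potency above limit.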 A selection follows. Measured potencies and affinities stand elsewhere.

Assay: T. gondii growth inhibition with IFN-gamma, dose response, cell-based, ME49Luc, HeLa, luciferase, 72 h (AID 1259418)
Details: T. gondii ME49Luc in IFN-y HeLa, hits give low values, -100% = high-dose IFN-γ control wells; at 19.5 µM unless noted

Question: For `Cc1ccc2[nH]cc(CCNC(=O)c3cc(-c4ccccn4)nc4ccccc34)c2c1`, which max activity is on record?
Answer: 11.1% (inactive)

Question: With `CCCCN(C)C(=O)Cn1c(=O)c(S(=O)(=O)c2ccccc2)cc2ccccc21` as the compound, how does the max activity read?
Answer: 11.6% (inactive)

Question: With `Cc1ccc(-c2coc(-c3ccc(NC(=O)Nc4ccc5c(c4)OCO5)cc3)n2)c(C)c1` as the compound, how does the max activity read?
Answer: 49.1% (inactive)

Question: For `Cc1ccc(C(=O)N2CCC3(CC2)Nc2cc(F)ccc2-n2cccc23)cc1`, which max activity is on record?
Answer: 6.63% [at 0.16 µM] (inactive)

Question: Which max activity does the source give for `CSc1ccc(CNC(=O)COc2nc(C)nc3ccccc23)cc1` here?
Answer: -10.1% [at 5 µM] (inactive)

Question: For `CCOc1ccc(NC(=O)N2CCc3nc(-c4cccc(OC)c4)sc3C2)cc1`, which max activity is on record?
Answer: 6.38% (inactive)

Question: Which max activity does the source give for `COc1ccc(-c2nc(Cn3nnc(-c4nc(-c5ccc(F)cc5)no4)c3C)c(C)o2)cc1` here?
Answer: -9.56% [at 5 µM] (inactive)

Question: With `COc1ccc(-c2nc(NCCc3cc(OC)ccc3OC)c3ccccc3n2)cc1` as the compound, how does the max activity read?
Answer: 10.1% (inactive)

Question: For `COc1ccc(-c2nc(NCCc3ccccc3)c3ccccc3n2)cc1`, which max activity is on record?
Answer: -16% [at 10 µM] (inactive)

Question: Which max activity does the source give for `CCOC(=O)C1CCN(c2nc(-c3ccc(OC)cc3)nc3ccccc23)CC1` here?
Answer: -8.44% [at 0.68 µM] (inactive)

Question: Which max activity does the source give for `Cc1nc(-c2ccc(C(=O)N3CCC(C)CC3)cc2)cs1` here?
Answer: 19% (inactive)

Question: Which max activity does the source give for `COc1ccc(Cl)cc1NC(=O)CN1CCC2(CC1)N=C(c1cccc(F)c1)C(=O)N2` here?
Answer: 7.5% [at 5 µM] (inactive)

Question: Which max activity does the source give for `CCOc1ccc(C(=O)N2CCC3(CC2)Nc2cc(OC)ccc2-n2cccc23)cc1` here?
Answer: 8.9% (inactive)

Question: Which max activity does the source give for `COc1ccc(NC(=O)COc2nc(C)nc3ccccc23)c(OC)c1` here?
Answer: 17.4% [at 0.16 µM] (inactive)

Question: Which max activity does the source give for `O=S(=O)(c1ccc(F)cc1)N1C[C@@H]2N[C@H](C1)C2c1ccc(/C=C/c2ccccc2)cc1` (some centres undefined) here?
Answer: 26.3% (inactive)

Question: With `Cc1ccc(CN2CC3CN(Cc4cccc(F)c4)CC3C2)s1` (centres undefined) as the compound, how does the max activity read?
Answer: 10.1% (inactive)

Question: Which max activity does the source give for `COc1ccc(OC)c(NC(=O)Nc2ccc(-c3nc(-c4cc(C)ccc4C)co3)cc2)c1` here?
Answer: -12.9% [at 0.35 µM] (inactive)

Question: With `Cc1nc(OCC(=O)Nc2ccccc2C(F)(F)F)c2ccccc2n1` as the compound, how does the max activity read?
Answer: 21.7% [at 0.16 µM] (inactive)

Question: Which max activity does the source give for `CCN1CCO[C@@H]2CN(C(=O)CC3Cc4ccccc4C3)C[C@@H]2C1` here?
Answer: 43.5% (inactive)

Question: For `Cc1ccc(CC(=O)Nc2ccc3c(c2)CCC(=O)N3)cc1`, which max activity is on record?
Answer: 7.74% (inactive)

Question: Which max activity does the source give for `O=C1CCc2cc(NC(=O)C(F)(F)F)ccc2N1` here?
Answer: -12.7% [at 2.6 µM] (inactive)

Question: For `O=C1CCc2cc(NC(=O)c3ccc(OC(F)(F)F)cc3)ccc2N1`, which max activity is on record?
Answer: -8.43% [at 0.35 µM] (inactive)

Question: With `Cc1ccc(C)c(C(=O)Nc2ccc3c(c2)CCC(=O)N3)c1` as the compound, how does the max activity read?
Answer: -6.43% [at 1.35 µM] (inactive)

Question: For `Cc1ccc(C(=O)Nc2ccc3c(c2)CCC(=O)N3)c(C)c1`, which max activity is on record?
Answer: 42% (inactive)

Question: Which max activity does the source give for `O=C1CCc2cc(NC(=O)c3ccc(C(F)(F)F)cc3)ccc2N1` here?
Answer: -7.37% [at 1.35 µM] (inactive)

Question: For `CC(C)N1CCN(CC#N)C2(CCN(C(=O)c3ccc[nH]3)C2)C1=O` (centres undefined), which max activity is on record?
Answer: 43.6% (inactive)

Question: For `COc1ccc(CC(=O)Nc2ccc(-c3nc(-c4ccccc4)co3)cc2)cc1`, which max activity is on record?
Answer: -7.29% [at 1.35 µM] (inactive)

Question: With `CCOc1ccccc1-c1nc(CN(c2ccc(OC)cc2)S(=O)(=O)c2ccccc2)c(C)o1` as the compound, how does the max activity read?
Answer: 7.8% (inactive)

Question: For `O=C(Cn1c(=O)c(S(=O)(=O)c2ccccc2)cc2ccccc21)N1CCCC1`, which max activity is on record?
Answer: -8.97% [at 0.16 µM] (inactive)

Question: For `COc1ccc(-c2nc(Nc3cc(C)ccc3OC)c3ccccc3n2)cc1`, which max activity is on record?
Answer: 19.6% (inactive)

Question: For `Cc1ccc(CC(=O)Nc2ccc(-c3nc(-c4ccccc4)co3)cc2)cc1`, which max activity is on record?
Answer: 9.88% [at 5 µM] (inactive)

Question: With `O=C(CC1Nc2c3ccccc3nc(=S)n2C1=O)NCCc1ccc(Cl)cc1` (centres undefined) as the compound, how does the max activity read?
Answer: -20.4% [at 0.16 µM] (inactive)

Question: For `CCOC(=O)C(=O)Nc1ccc(-c2nc(-c3cc(C)ccc3C)co2)cc1`, which max activity is on record?
Answer: 15.3% [at 0.16 µM] (inactive)

Question: Which max activity does the source give for `COc1cc(OC)c(NC(=O)Nc2ccc(-c3nc(-c4ccc(C)cc4)co3)cc2)cc1Cl` here?
Answer: 86.6% (inactive)

Question: With `Cc1ccc(C(=O)Nc2ccc(N3CCC(C(N)=O)(N4CCCCC4)CC3)c(C(=O)O)c2)cc1` as the compound, how does the max activity read?
Answer: 15% [at 2.6 µM] (inactive)

Question: With `NC(=O)C1(N2CCCCC2)CCN(c2ccc(NC(=O)c3ccccc3F)cc2C(=O)O)CC1` as the compound, how does the max activity read?
Answer: -16.3% [at 0.35 µM] (inactive)

Question: For `CCOC(=O)C1CCC(CNC(=O)Nc2ccc(-c3nc(-c4ccc(C)cc4C)co3)cc2)CC1` (centres undefined), which max activity is on record?
Answer: -7.93% [at 0.35 µM] (inactive)

Question: Which max activity does the source give for `COc1cc(NC(=O)CN2CCC3(CC2)N=C(c2cccc(F)c2)C(=O)N3)cc(OC)c1` here?
Answer: -16.9% (inactive)

Question: Which max activity does the source give for `Cc1ccc(-c2coc(-c3ccc(NC(=O)Nc4ccc(C)c(F)c4)cc3)n2)c(C)c1` here?
Answer: 14.2% (inactive)

Question: Which max activity does the source give for `COc1ccc(-c2nc(Cn3c(=O)c4c(C)cc(C)nc4n(-c4ccccc4)c3=O)c(C)o2)cc1` here?
Answer: -4.82% [at 10 µM] (inactive)

Question: Which max activity does the source give for `COc1cccc(C(=O)Nc2ccc(-c3nc(-c4ccc(C)cc4)co3)cc2)c1` here?
Answer: 73.1% (inactive)

Question: With `COc1cccc(C(=O)Nc2ccc(-c3nc(-c4ccccc4)co3)cc2)c1` as the compound, how does the max activity read?
Answer: -14.9% [at 10 µM] (inactive)

Question: For `COc1cccc(NC(=O)CN2CCC3(CC2)N=C(c2ccc(F)cc2)C(=O)N3)c1`, which max activity is on record?
Answer: -15.6% [at 0.68 µM] (inactive)

Question: Which max activity does the source give for `CCOc1ccc(-c2nc3c(s2)CN(S(=O)(=O)c2ccc(C(C)C)cc2)CC3)cc1` here?
Answer: 12.8% (inactive)

Question: With `O=C(CC1N=C2c3ccccc3N=C(SCc3cc(=O)n4cc(Cl)ccc4n3)N2C1=O)NCc1ccco1` (centres undefined) as the compound, how does the max activity read?
Answer: 13% [at 10 µM] (inactive)

Question: With `Cc1ccc(C(=O)Nc2c(C(=O)N3CCCC3)[nH]c3ccccc23)cc1` as the compound, how does the max activity read?
Answer: 14.8% [at 2.6 µM] (inactive)

Question: Which max activity does the source give for `O=C(Cc1ccc(F)cc1)N1CCC2(CC1)Nc1ccc(Cl)cc1-n1cccc12` here?
Answer: -6.77% [at 5 µM] (inactive)

Question: For `COc1ccc2c(c1)NC1(CCN(C(=O)Cc3ccc(Cl)cc3)CC1)c1cccn1-2`, which max activity is on record?
Answer: 7.11% [at 10 µM] (inactive)

Question: For `CN(C)C(=O)COCc1cncc2c1CCN(c1ccccn1)C2`, which max activity is on record?
Answer: 11.3% [at 10 µM] (inactive)

Question: With `CCc1nc(OCC(=O)Nc2cccc(SC)c2)c2ccccc2n1` as the compound, how does the max activity read?
Answer: 9.62% [at 0.16 µM] (inactive)

Question: With `CCN1C(=O)CCc2cc(NC(=O)CC(C)C)ccc21` as the compound, how does the max activity read?
Answer: 6.42% [at 0.35 µM] (inactive)

Question: For `O=C(C[C@@H]1CC[C@@H]2[C@H](COC[C@H](O)CN2Cc2ccc3c(c2)OCO3)O1)N1CCCCC1`, which max activity is on record?
Answer: 28.4% (inactive)

Question: Which max activity does the source give for `O=C(C[C@H]1CC[C@@H]2[C@H](COC[C@H](O)CN2C(=O)c2cc(Cl)cc(Cl)c2)O1)N1CCc2ccccc2C1` here?
Answer: -23.1% (inactive)

Question: Which max activity does the source give for `O=C(C[C@H]1CC[C@H]2[C@@H](COC[C@@H](O)CN2S(=O)(=O)c2ccccc2F)O1)N1CCC(Cc2ccccc2)CC1` here?
Answer: 25.4% [at 10 µM] (inactive)

Question: Which max activity does the source give for `O=C(C[C@@H]1CC[C@H]2[C@@H](COC[C@H](O)CN2Cc2ccc(Oc3ccccc3)cc2)O1)N1CCN(c2ccccc2)CC1` here?
Answer: 16% [at 10 µM] (inactive)

Question: With `COc1ccccc1-c1nc(Cn2nnc(-c3nc(-c4cccc(C)c4)no3)c2C)c(C)o1` as the compound, how does the max activity read?
Answer: 6.08% [at 0.35 µM] (inactive)

Question: Which max activity does the source give for `CCOc1ccc(-c2nc3c([nH]2)c(=O)n(C)c(=O)n3C)cc1OC` here?
Answer: 30.3% [at 10 µM] (inactive)

Question: For `CC1=NN(C2CCS(=O)(=O)C2)C(=O)C1(Sc1ccccc1)Sc1ccccc1` (centres undefined), which max activity is on record?
Answer: -15.9% [at 10 µM] (inactive)

Question: Which max activity does the source give for `COc1ccc(CC(=O)Nc2ccc(-c3nc(-c4ccc(C)cc4C)co3)cc2)cc1` here?
Answer: 23.3% [at 0.68 µM] (inactive)

Question: For `CN1CCN(Cc2cnc3n2CCN(CC2CCOCC2)C3)CC1`, which max activity is on record?
Answer: 10.5% (inactive)

Question: For `O=C(C[C@H]1CC[C@H]2[C@@H](COC[C@H](O)CN2Cc2cc(F)ccc2F)O1)NCc1ccc(Oc2ccccc2)cc1`, which max activity is on record?
Answer: 17.6% [at 2.6 µM] (inactive)

Question: For `O=C(C[C@H]1CC[C@@H]2[C@H](COC[C@H](O)CN2Cc2cc(F)ccc2F)O1)NCc1ccc(Oc2ccccc2)cc1`, which max activity is on record?
Answer: 17.5% [at 5 µM] (inactive)

Question: Which max activity does the source give for `Cc1ccc(C)c(NC(=O)CN2CCC3(CC2)N=C(c2ccc(F)cc2)C(=O)N3)c1` here?
Answer: 21.8% [at 10 µM] (inactive)

Question: Which max activity does the source give for `Cc1cccc(-c2nc(CSc3nc4c(c(=O)[nH]3)CN(C(C)C)CC4)c(C)o2)c1` here?
Answer: 19.2% [at 0.68 µM] (inactive)

Question: For `O=C(CC1CCCCC1)Nc1ccc(-c2nc(-c3ccccc3)co2)cc1`, which max activity is on record?
Answer: 19.4% (inactive)

Question: Which max activity does the source give for `Cc1ccc(NC(=O)Nc2ccc(-c3nc(-c4ccccc4)co3)cc2)cc1F` here?
Answer: 16.5% [at 0.16 µM] (inactive)

Question: With `O=C(Cn1c(=O)c(S(=O)(=O)c2ccccc2)cc2ccccc21)NCc1ccccc1Cl` as the compound, how does the max activity read?
Answer: -23.2% [at 0.16 µM] (inactive)

Question: Which max activity does the source give for `CCOC(=O)CNC(=O)Nc1ccc(-c2nc(-c3cc(C)ccc3C)co2)cc1` here?
Answer: 5.17% [at 0.68 µM] (inactive)

Question: Which max activity does the source give for `Cc1ccc(CN2CCC3(CC2)N=C(c2ccc(C)cc2)C(=O)N3)cc1` here?
Answer: 12.6% [at 2.6 µM] (inactive)

Question: Which max activity does the source give for `Cc1ccc(-c2coc(-c3ccc(NC(=O)C(C)(C)C)cc3)n2)cc1` here?
Answer: 29.4% [at 10 µM] (inactive)

Question: Which max activity does the source give for `CCS(=O)(=O)N1[C@H](CO)[C@@H](c2ccc(C#Cc3ccccc3F)cc2)[C@@H]1C#N` here?
Answer: 8.21% [at 10 µM] (inactive)

Question: Which max activity does the source give for `COc1cccc(CC(=O)Nc2ccc(-c3nc(-c4ccc(C)cc4)co3)cc2)c1` here?
Answer: 20.4% (inactive)

Question: For `COCCCN1CCc2nc(SCc3nc(-c4ccccc4OC)oc3C)[nH]c(=O)c2C1`, which max activity is on record?
Answer: 25.6% [at 10 µM] (inactive)

Question: Which max activity does the source give for `COc1ccc(C(=O)Nc2ccc(-c3nc(-c4ccccc4)co3)cc2)cc1OC` here?
Answer: 14.3% [at 0.16 µM] (inactive)
